Measured values from the OligoGym collection.

molecular target: PEAR1; assay: pooled miR-30 sensor sort-seq; sequence = guide strand; details: shRNA
Note: reference of the scale not given here.

Sequence | sensor-assay potency score (higher = more potent)
TAGCTATAGCTGTAGCTTCGGT | -1.04
TTGCTGTAGCTATAGCTGTAGC | -1.31
TTCATCTCCATGTAGCTGCTCT | 0.0491
TATAGCTGTAGCTTCGGTCCAG | 0.0436
TTGCCTTTTTGCCAGTGCCGAT | -1.65
TCCATGTAGCTGCTCTCCCGGG | -1.66
TAGTAGTGACTGTAGCTCGGAG | -0.228
ATTGCTGTAGCTATAGCTGTAG | -0.261
TTGGTGGTGGTAGTGAAGCTTT | -1.22
TAGCAGGTCCCGTTCGAGGGGT | -0.75
TTTCACATGAGCAGCGTGCAGA | -0.314
TCTGGCATGACATACTCGGAGC | -0.939

molecular target: PEBP1; assay: as above; details: shRNA

Sequence | sensor-assay potency score (higher = more potent)
TTTGATCAAAACATAAATCAGA | -0.67
TATTATACATGCAACACTGAAC | -0.804
TAAAATCACATTGTGTACCATT | -0.719
TAAACCAGCCAGACATAGCGGT | -0.718
TAATCGGAGAGGACTGTGCCAC | -0.276
TTTCTTTTTTACATTCTGGGTT | 0.0306
TAACACGTGCCAGCCACCGGGG | -1.45
TATACATGCAACACTGAACTGG | 0.186
TGCTCTATCACTGTAGACCTGG | 0.029
TTCTTTTTTACATTCTGGGTTG | -0.707
ATACATGCAACACTGAACTGGG | 0.364
TATCACTGTAGACCTGGTCTTT | -0.444

molecular target: PECR; assay: as above; details: shRNA

Sequence | sensor-assay potency score (higher = more potent)
TAAACTGCTTTGCACATGTAGA | -1.07
TCTGGGAATAAATAACTCCAGG | -1.4
TCAATCTCTCCAACTTACGGGA | -0.32
TTAAAGGTCTCCTTCATCTTTT | -0.272
TATGGGAATGACTCGTGCCTGC | -0.624
TAGTTCTCCACAGCAGTCTGGG | -0.504
TTCATCTTTTTGACAACAGAAA | -1.6
TTTGACAACAGAAAGGTCCCCT | 0.815
TTCAATCTCTCCAACTTACGGG | 0.0068
TTCCATACCAACTATAAGCTTT | -0.179
TTGATCCGTATTCCACTGCAGG | -0.697
TAGAACTGATGTGTTCAGCAGG | -0.616

molecular target: PEG10; assay: as above; details: shRNA

Sequence | sensor-assay potency score (higher = more potent)
TTGCCATCGAACTTCTCTGGGA | -0.275
TTTGGCAACCTCTCGCCTCTGA | -0.158
TTCCACTTGCTCTCGAAGGGTG | -0.417
TAGTTGTGCATCAGGTAGTGGG | -0.718
